Bioassay records as filed in PubChem BioAssay.
TEAD-YAP block = TEAD-YAP interaction inhibition, primary screen, TEAD-YAP interaction inhibitor project, luminescence, HEK-TIYL cells; TEAD-Gal4/YAP UAS-luciferase luminescence; inhibition, % at 9.12 µM; 1.4% of 640,000 active; in the data active means inhibition above about 32%;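 further: 0% = median of test compound wells and 100% = reference inhibitor wells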
MITF primary = MITF inhibitors, primary screen, biochemical, AlphaScreen, human. AID 1259374, 2018. Microphthalmia-associated transcription factor (Homo sapiens), O75030. AlphaScreen MITF homodimerization, bead proximity signal. 0.91% of 650,000 active. inhibition, % at 2.6 µM; in the data active means inhibition above about 50%;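 further: 0% = vehicle wells with protein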
GPR151 ag = activators of human GPR151, primary screen, cell-based, PathHunter beta-arrestin, luminescence; G-protein coupled receptor 151 (Homo sapiens), Q8TDV0; PathHunter beta-arrestin GPR151 cells; activation, % at 11.2 µM; 1% of 650,000 active; in the data active means activation above about 4.9%;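 further: 0% = median of compound wells and 100% = cells with positive control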
FBW7 act = FBW7 E3 ligase activators, primary screen, biochemical, AlphaScreen, human; AlphaScreen FBW7–phospho-cyclin E peptide binding, activator screen; F-box/WD repeat-containing protein 7 (Homo sapiens), Q969H0; 0.13% of 650,000 active; normalized activity (activation), % at 26.1 µM; in the data active means normalized activity above about 1.9%;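 further: purified mutant Fbw7 with reduced substrate affinity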
Target sequence (Q969H0 whole entry, looked up): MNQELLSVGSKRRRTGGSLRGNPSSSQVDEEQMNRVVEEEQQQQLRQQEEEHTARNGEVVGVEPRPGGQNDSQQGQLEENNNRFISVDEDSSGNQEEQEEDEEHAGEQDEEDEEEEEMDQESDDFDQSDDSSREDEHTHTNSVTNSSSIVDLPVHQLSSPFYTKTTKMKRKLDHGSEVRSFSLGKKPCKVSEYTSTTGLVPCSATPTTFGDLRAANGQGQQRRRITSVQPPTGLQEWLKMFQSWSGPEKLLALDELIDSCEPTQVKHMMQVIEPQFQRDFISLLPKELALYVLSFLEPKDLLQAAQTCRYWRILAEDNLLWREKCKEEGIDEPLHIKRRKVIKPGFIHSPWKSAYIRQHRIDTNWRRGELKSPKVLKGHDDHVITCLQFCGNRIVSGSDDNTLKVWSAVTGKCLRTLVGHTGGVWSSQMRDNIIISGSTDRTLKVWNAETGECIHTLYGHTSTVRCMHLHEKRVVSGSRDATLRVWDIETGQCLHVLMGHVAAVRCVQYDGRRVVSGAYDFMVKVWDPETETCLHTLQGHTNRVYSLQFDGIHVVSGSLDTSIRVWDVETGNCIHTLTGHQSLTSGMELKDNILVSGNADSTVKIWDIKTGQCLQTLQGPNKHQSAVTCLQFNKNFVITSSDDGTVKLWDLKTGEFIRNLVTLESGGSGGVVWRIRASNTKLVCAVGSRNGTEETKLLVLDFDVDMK
Starred values were filed as active, the others as inactive. Sampled rows, rich in hits. Any-hit rate of the full collection: about 3.5%.

Screening Cc1nc(N2CCC(C)CC2)c2c(C)c(C(=O)Nc3cccc(Cl)c3)sc2n1 returned TEAD-YAP block -3.2, MITF primary 4.8, GPR151 ag 0.1 and FBW7 act 0.1.
`C/C(CC(=O)Nc1cccc2c1CCCC2)=N\NC(=O)c1cccc([N+](=O)[O-])c1` gave TEAD-YAP block 4.0, MITF primary 11.7, GPR151 ag 0.7 and FBW7 act -0.1.
Screening O=C(CN1CCC(NC(=O)c2ccco2)CC1)Nc1ccccc1F returned TEAD-YAP block 0.8, MITF primary -3.0, GPR151 ag 1.0 and FBW7 act -0.2.
Screening C/C(=N\Nc1ccccn1)c1ccc(-n2ccnc2)cc1 returned TEAD-YAP block -15.1, MITF primary 16.0, GPR151 ag 2.8 and FBW7 act -0.2.
`Fc1ccc(-c2cnc3ccc(NCc4cccs4)nn23)cc1` gave TEAD-YAP block -4.4, MITF primary -16.1, GPR151 ag 0.0 and FBW7 act 0.1.
CCOC(=O)CN1c2ccccc2NC1C(C#N)c1ccc(OC)cc1 (stereo unspecified) was read as TEAD-YAP block 36.5*, MITF primary 0.1, GPR151 ag -2.3 and FBW7 act 0.4.
For CCc1ccc(-n2c(C)nc3cc(C(=O)NC4CCCCC4C)ccc32)cc1 (stereo unspecified) the results were TEAD-YAP block -3.5, MITF primary -1.8, GPR151 ag -1.7 and FBW7 act 0.0.
`CC(C)N(CCNc1nc(Nc2ccc3ncccc3c2)nc2c1ncn2-c1ccsc1)C(C)C` gave TEAD-YAP block 44.4*, MITF primary 10.0, GPR151 ag -2.1 and FBW7 act -0.2.
For COc1cc(C(=O)N/N=C2/CCCc3ccccc32)cc(OC)c1OC the results were TEAD-YAP block 59.8*, MITF primary 10.2, GPR151 ag 0.5 and FBW7 act 0.1.
For COc1ccc(CN2C[C@@H]3C[C@@H](c4cccc5nonc45)N4CCC[C@@]34C2=O)cc1 the results were TEAD-YAP block -0.7, MITF primary 10.5, GPR151 ag -0.4 and FBW7 act 0.4.
`Cc1ccc2nc(N3CCN(C=O)CC3)nc(-c3ccccc3)c2c1` gave TEAD-YAP block 7.4, MITF primary -4.5, GPR151 ag -0.3 and FBW7 act 2.1*.
`O=C(Nc1ccc2c(c1)OCCO2)c1ccc2ccccc2c1` gave TEAD-YAP block 87.1*, MITF primary 6.5, GPR151 ag -7.2 and FBW7 act 0.4.
For Cc1ccc(CN2C[C@@H]3C[C@@H](c4cccc(O)c4)N4CCC[C@@]34C2=O)o1 the results were TEAD-YAP block 1.6, MITF primary 11.2, GPR151 ag -0.1 and FBW7 act 0.1.
`CCOc1ccccc1NS(=O)(=O)c1ccc(OC)c(C)c1` gave TEAD-YAP block 4.2, MITF primary 16.6, GPR151 ag -0.8 and FBW7 act 1.2.
`CC(C)c1ccc(Nc2nccn3c(-c4ccoc4)cnc23)cc1` gave TEAD-YAP block -10.4, MITF primary 7.3, GPR151 ag -1.0 and FBW7 act 2.3*.
Screening CCOC(=O)N1CCN(S(=O)(=O)c2ccc(C(=O)Nc3ccccc3)cc2)CC1 returned TEAD-YAP block 11.5, MITF primary -6.0, GPR151 ag 0.9 and FBW7 act -0.1.
`O=c1cc(CN2CCN(Cc3ccc4c(c3)OCO4)CC2)c2cc(O)c(O)cc2o1` gave TEAD-YAP block -3.4, MITF primary 90.5*, GPR151 ag 4.0 and FBW7 act -0.8.
Screening CC(C)(C)c1ccc(C(=O)O/N=C(\N)c2ccncc2)cc1 returned TEAD-YAP block -64.4, MITF primary 1.1, GPR151 ag 3.9 and FBW7 act 0.6.
Cc1c(C(=O)NC(C)C)sc2ncnc(N3CCN(c4ccccc4)CC3)c12 was read as TEAD-YAP block 2.1, MITF primary 17.5, GPR151 ag 1.3 and FBW7 act 2.1*.
For COc1ccc(-c2csc(NC(=O)c3ccc(S(=O)(=O)N4CCOCC4)cc3)n2)c(OC)c1 the results were TEAD-YAP block 41.3*, MITF primary -12.1, GPR151 ag 0.1 and FBW7 act 0.1.
For C[C@@H]1NC(=O)[C@@H]2C[C@H](NC(=O)Nc3ccccc3F)CN2C1=O the results were TEAD-YAP block -0.1, MITF primary 12.3, GPR151 ag 0.0 and FBW7 act 0.0.
Screening c1ccc(-c2ncn(-c3ccc(Nc4nccc(-c5cccc(N6CCOCC6)c5)n4)cc3)n2)nc1 returned TEAD-YAP block 80.2*, MITF primary 1.4, GPR151 ag -0.3 and FBW7 act -0.1.
For Oc1c(C(c2ccc(C(F)(F)F)cc2)N2CCOCC2)ccc2cccnc12 (stereo unspecified) the results were TEAD-YAP block 81.7*, MITF primary 16.8, GPR151 ag 1.0 and FBW7 act -0.1.
Screening C[C@H]1O[C@@H](O[C@H]2[C@@H](O)C[C@H](O[C@H]3[C@@H](O)C[C@H](O[C@H]4CC[C@]5(C)C6CC[C@]7(C)[C@@H](C8=CC(=O)OC8)CC[C@]7(O)C6CC[C@@H]5C4)O[C@@H]3C)O[C@@H]2C)C[C@H](O)[C@@H]1O (stereo partly specified) returned TEAD-YAP block 99.5*, MITF primary 24.0, GPR151 ag 4.3 and FBW7 act 0.3.
Screening COc1cccc(/C=N/NC(=O)C(=O)NCc2cccnc2)c1O returned TEAD-YAP block 5.7, MITF primary 61.2*, GPR151 ag -1.0 and FBW7 act -0.4.
CN(C)CCN(Cc1ccccc1)Cc1ccccc1O was read as TEAD-YAP block -0.6, MITF primary -349.1, GPR151 ag -0.5 and FBW7 act 0.5.
Screening CC(=O)Nc1ccc(NC(=O)C(Sc2ccccc2)c2ccccc2)cc1 (stereo unspecified) returned TEAD-YAP block -5.1, MITF primary -18.0, GPR151 ag -0.4 and FBW7 act 0.1.
For O=C1CCCC2=C1C(c1ccc(F)cc1)Nc1ccc(C(=O)c3ccccc3)cc1N2 (stereo unspecified) the results were TEAD-YAP block 21.8, MITF primary 12.3, GPR151 ag -1.6 and FBW7 act 0.1.
`Clc1ccc(Nc2nc3nonc3nc2Nc2ccc(Cl)cc2)cc1` gave TEAD-YAP block 92.2*, MITF primary 12.7, GPR151 ag 2.4 and FBW7 act -0.3.
For Cc1ccc(CN(CC(=O)O)Cc2cn(-c3ccccc3)nc2-c2cccs2)cc1 the results were TEAD-YAP block 59.6*, MITF primary -5.0, GPR151 ag 1.2 and FBW7 act 0.2.
Cc1ccc2nc(NCCNC(=O)c3cccc(F)c3)c(C#N)cc2c1 was read as TEAD-YAP block 2.1, MITF primary 4.1, GPR151 ag -0.9 and FBW7 act 0.1.
For COc1ccc(/C=N\n2nnc3ccccc32)cc1 the results were TEAD-YAP block 84.8*, MITF primary 3.2, GPR151 ag -6.8 and FBW7 act -0.1.
Screening c1ccc(Nc2nc(Nc3ccc4ncccc4c3)nc3c2ncn3-c2ccsc2)cc1 returned TEAD-YAP block 57.5*, MITF primary 9.9, GPR151 ag 2.6 and FBW7 act -0.1.
For COc1cccc(C2CC(c3c(O)cc(C)oc3=O)=NCCS2)c1OC (stereo unspecified) the results were TEAD-YAP block 42.4*, MITF primary -8.6, GPR151 ag 1.7 and FBW7 act 0.2.
